# Pf growth 96h – Primary qHTS for delayed death inhibitors of the malarial parasite plastid, 96 hour incubation; Potency, µM (doses to about 28.7 µM), usual class: inhibitors; 320,000 compounds, 6.9% hits; P. falciparum luciferase reporter growth, 96 h
#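 P. falciparum expressing integrated firefly luciferase, in erythrocytes at 2% hematocrit, 0.05% parasitemia, incubated with compounds 96 h at 37 C, 5% CO2. Growth inhibition read as loss of luminescence; two-generation exposure targets delayed-death apicoplast inhibitors.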
# LASV entry inh – qHTS for Inhibitors of binding or entry into cells for Lassa Virus; Lassa virus pseudotype entry inhibition, cell reporter; Potency, µM (top dose mostly 37.9 µM), usual class: inhibitors; 300,000 compounds, 1.2% hits; calls by dose curve; tested in HEK293 cells; note: nearly all actives have a fitted effect of over 50% in size
# CHX counter – Cycloheximide Counterscreen for Small Molecule Inhibitors of Shiga Toxin; 300,000 compounds, 12% hits; cell reporter, cycloheximide protein synthesis inhibition counterscreen; AID 2314, 2010; max response, %; in the data active = max response mostly above about 13%, no sharp cut-off; inactive = mostly below about 14%; note: read at 38.3 µM for the half of the compounds with a filed dose
# Shiga inhibitor – A qHTS for Small Molecule Inhibitors of Shiga Toxin | 290,000 compounds, 9.2% hits | inhibition, % at 38.7 µM | Vero cells, Shiga toxin protein synthesis inhibition reporter; in the data active = inhibition mostly above about 28%, no sharp cut-off; inactive = mostly below about 43%
# Pf growth 48h – Primary qHTS for delayed death inhibitors of the malarial parasite plastid, 48 hour incubation; AID 504832, 2011; P. falciparum luciferase growth in erythrocytes, 48 h; 310,000 compounds, 5.9% hits; Potency, µM (series often up to 28.7 µM), actives largely listed as inhibitors
#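 Cell-based growth assay: transgenic P. falciparum expressing firefly luciferase, cultured in red cells within RPMI 1640 containing 0.5% w/v Albumax, 24 mM bicarbonate and gentamycin. A drop in luciferase activity indicates inhibition.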
# Marburg entry inh – qHTS for inhibitors of binding or entry into cells for Marburg Virus; Marburg virus pseudotyped entry inhibition, cell reporter; Potency, µM (top dose mostly 37.8 µM), most hits filed as inhibitors; 300,000 compounds, 1.8% hits; AID 540276, 2011; calls by dose curve; tested in HEK293 cells
# Hits are given with their value; n = inactive; u = inconclusive; x = no result shown; + = active, no number. Hits are enriched below; roughly 19% of the tested compounds scored in any of these assays. Unless noted, calls come from the whole dose curve; as a rule, active = well fitted inhibition curve with a large enough effect; inconclusive = small, poorly fitted or top-dose-only effect, or another doubt; inactive = no such curve, though single readings can be large or run the other way.
SMILES,Pf growth 96h,LASV entry inh,CHX counter,Shiga inhibitor,Pf growth 48h,Marburg entry inh
COCCNC(=O)CSc1nnc2[nH]c(=O)cc(C)n12,x,n,x,x,x,x
CC1(c2ccc3ccccc3c2)NC(=O)N(CC(=O)N2CCN(Cc3ccc(C#N)cc3)CC2)C1=O (stereo not given),n,u,x,x,u,0.56µM
Cn1c(SCC(=O)NC2CCCCC2)nnc1-c1cccc(N)c1,4.1µM,n,n,n,n,n
O=C(Nc1ccncc1)C1CCN(S(=O)(=O)c2cccc(C(F)(F)F)c2)CC1,9.3µM,x,x,x,13µM,x
CCOC(=O)c1c(NC(=O)C2COc3ccccc3O2)sc2c1CCN(Cc1ccccc1)C2 (stereo not given),2.3µM,u,n,n,4.7µM,n
O=C(NC1CCCCC1)NC1CC2CCCC(C1)N2C1CCCC1 (stereo not given),13.1µM,n,n,n,n,u
COc1ccc(C(=O)CC(c2ccccc2)S(=O)(=O)c2ccc(C)cc2)cc1 (stereo not given),u,n,n,n,n,n
CCCC(=O)Nc1ccc2nc(C)n(Cc3ccccc3Cl)c(=O)c2c1,n,x,n,n,u,x
Cc1ccc(CCSCC(=O)O)cn1,n,n,n,n,n,n
CS(=O)(=O)c1nc2c(cc1C#N)CCCC2,n,n,n,n,n,n
O=C(c1ccco1)N1CCN(c2nc(C3CC3)nc3sc4c(c23)CCCC4)CC1,n,n,n,n,9.3µM,u
Cc1cccc(NC(=O)CC(C)S(=O)(=O)c2ccc3c(c2)NC(=O)CO3)c1C (stereo not given),u,x,n,n,u,x
N#Cc1ccc(-c2cccnc2)nc1SCC(=O)Nc1sc2c(c1C#N)CCC2,1.5µM,n,n,n,u,n
O=C(Nc1c(C(=O)c2ccccc2)oc2ccccc12)c1cc(-c2ccccc2O)n[nH]1,0.66µM,n,n,n,1.5µM,u
O=C(NN=C(c1ccccc1)c1ccccn1)c1ccccc1,x,u,x,x,x,6.31µM
COc1ccc(S(=O)(=O)N2CCCCCC2)cc1C(=O)N(C)Cc1ccc(C)cc1,u,n,x,x,u,n
O=C(NC1CCCC1)C(c1ccncc1)N(Cc1ccccc1)C(=O)Cc1cccs1 (stereo not given),u,n,n,n,u,u
Cc1nn(-c2ccccc2)c2sc(C(=O)NC3CCCCC3)cc12,n,n,n,n,u,n
Clc1nccc2c1ccc1ccccc12,x,n,n,n,x,n
Cc1ccsc1/C=N/NC(=O)CN1CCN(S(=O)(=O)c2ccc(Br)cc2)CC1,n,n,n,n,n,n
Cc1ccc(C(=O)CSc2nnc(-c3ccco3)n2Cc2ccccc2)cc1,7.38µM,n,22.4,n,n,n
COc1ccc(-c2cc(C(=O)Nc3c(C)nn(Cc4ccccc4Cl)c3C)no2)cc1OC,n,n,n,n,u,n
Cc1oc(-c2ccccc2F)nc1CS(=O)(=O)CC(=O)N1CCc2ccccc21,n,x,n,n,n,x
O=C(NC1CCCCCC1)C1c2ccccc2C(=O)N1CCCN1CCOCC1 (stereo not given),13µM,n,n,n,n,n
CC1CCc2sc(C(=O)NC3CCCCC3)cc2C1 (stereo not given),n,x,x,x,n,x
SMILES,Pf growth 96h,LASV entry inh,CHX counter,Shiga inhibitor,Pf growth 48h,Marburg entry inh
CS(=O)(=O)N1CCn2c1nc1ccccc12,n,n,n,n,n,n
COc1ccc(CCNC(=O)c2cc(S(=O)(=O)N3CCOCC3)ccc2N2CCCC2)cc1OC,n,n,x,x,u,n
CCOC(=O)C1=C(CN2CCN(C(=O)c3ccco3)CC2)NC(=O)NC1c1ccccc1 (stereo not given),n,x,n,n,u,x
C[C@@H](C(=O)Nc1ccc2ccccc2c1)[C@H]1C[C@]1(C)[C@H](NC(=O)c1cnccn1)c1ccccc1,1.47µM,n,n,n,2.94µM,n
O=C1c2cccc3c(Nc4ccccc4Cl)c([N+](=O)[O-])cc(c23)C(=O)N1CCO,1µM,u,n,n,u,u
O=C(c1ccc2c(c1)OCO2)N1CCCC1,n,n,n,n,n,n
COC(=O)c1cc(S(=O)(=O)NCc2cccc(OC)c2)cn1C,n,x,n,n,n,x
O=C(N[C@@H](Cc1c[nH]c2ccccc12)C(=O)O)c1ccccc1Cl,n,n,n,n,n,n
COCCCNC(=O)COc1ccc(Br)cc1Cl,u,n,38,88,n,u
CC(CC(=O)N1CCN(c2ccc(C(F)(F)F)cn2)CC1)n1ccnc1 (stereo not given),n,n,n,n,n,u
Cc1ccc(NC(=O)c2ccccc2O)cc1,n,u,34,+,n,u
CC(c1ccccc1)C1C(C#N)=C(N)OC2=C1C(=O)CC(C)(C)C2 (stereo not given),u,n,n,n,n,n
Cc1ccc(C(=O)c2coc3c2C(=O)C(=O)c2ccccc2-3)cc1,n,n,32,42,x,u
O=C(CNc1cccc(S(=O)(=O)N2CCOCC2)c1)Nc1ccccc1F,n,u,n,n,n,n
CC1CCCC(NC(=O)CCC(=O)N2CCOc3ccccc32)C1C (stereo not given),9.3µM,x,n,n,n,x
O=C(CSc1nnc(C2CC2)n1-c1ccccc1)NCCc1ccc(F)cc1,x,n,n,n,u,n
COc1ccc(-c2cn3cccnc3n2)cc1NC(=O)C(C)C,n,x,n,n,n,x
COc1ccccc1OC(=O)CCN1c2ccccc2Sc2ccccc21,n,n,n,n,n,u
OCCC1CN(Cc2c(F)cccc2Cl)CCN1C1CCCC1 (stereo not given),13µM,n,n,n,n,u
O=C(Nc1nccs1)c1cncc(Br)c1,n,n,48,96,n,n
CCCOc1cccc(C(=O)N(Cc2ccc(OC)c(OC)c2)C2CCS(=O)(=O)C2)c1 (stereo not given),u,n,n,n,x,n
COc1cccc(C(=O)Nc2cc(C)nn2-c2ccccc2)c1OC,u,u,n,n,u,u
Cc1ccccc1-c1nnc(-c2ccc(Br)cc2)o1,n,n,21,n,x,n
CCOc1ccc(C2C(C(=O)OC)=CN(CCOC)C=C2C(=O)OC)cc1,u,n,n,n,u,n
Cc1ccc(S(=O)(=O)c2nc(S(=O)(=O)CCO)sc2N2CCOCC2)cc1,n,u,n,n,n,u
Cc1cc(OCC(O)CN2CCN(CCO)CC2)ccc1C(C)C (stereo not given),9.3µM,n,n,n,n,n
